Assay results taken from PubChem BioAssay (NCI).
The panel holds about 79,000 compounds, 15% with a hit somewhere; the sample as a whole holds those more often. Values without a mark were called inactive. The source made the active and inactive calls. No stated cut-off is given here; in the data, active means growth inhibition above about 70%; inactive means the rest.

Assays:
[1] = NCI Yeast Anticancer Drug Screen. Data for the rad50 strain (AID 155);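 further: 0% = growth of vehicle-only cultures of the same strain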; details: S. cerevisiae rad50 strain growth inhibition; at 50.0 µM; active compounds read high
Method in brief: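 Vehicle-treated cultures provide the reference for the growth inhibition reported for compound-exposed, repair-deficient yeast.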

[2] = NCI Yeast Anticancer Drug Screen. Data for the mec2-1 strain (AID 157); details: S. cerevisiae mec2-1 strain, at 50.0 µM, active compounds read high
Method in brief: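 Mutant yeast (mec2-1) grown with compound; growth inhibition relative to vehicle control reported.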

[3] = NCI Yeast Anticancer Drug Screen. Data for the sgs1 mgt1 strain (AID 161);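 further: 0% = growth of cultures given vehicle only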; details: S. cerevisiae sgs1 mgt1 strain, at 50.0 µM, active compounds read high
Method in brief: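 Yeast cells carrying a defined DNA-repair defect were exposed to test compounds. Growth inhibition was measured relative to vehicle-treated controls.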

[4] = NCI Yeast Anticancer Drug Screen. Data for the cln2 rad14 strain (AID 165);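 further: 0% = growth equal to vehicle treated cultures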; details: S. cerevisiae cln2 rad14 strain, at 50.0 µM, active compounds read high
Method in brief: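 Readout is yeast growth inhibition versus vehicle-treated controls, using a strain with cln2 and rad14 alterations exposed to compound.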

[5] = NCI Yeast Anticancer Drug Screen. Data for the bub3 strain (AID 167); details: S. cerevisiae bub3 mutant strain, at 50.0 µM, active compounds read high
Method in brief: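 Mutant yeast screening strain plus compound; vehicle-treated cultures serve as the 0% inhibition reference.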

[6] = NCI Yeast Anticancer Drug Screen. Data for the mlh1 rad18 strain (AID 175); details: S. cerevisiae mlh1 rad18 strain growth inhibition; at 50.0 µM; active compounds read high
Method in brief: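 Genetically defined yeast (DNA repair-deficient) exposed to compounds; growth inhibition determined relative to vehicle.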

SMILES	growth inhibition [1]	growth inhibition [2]	growth inhibition [3]	growth inhibition [4]	growth inhibition [5]	growth inhibition [6]
CC1(C)C2CCC(CN)C1C2 (configuration not stated)	-11.4%	-44.6%	-1.7%	13.3%	-20.1%	-15.6%
CN1C(=O)N(c2nc3ccccc3[nH]2)C(C)(C)C1=O	5.25%	1.9%	-23.8%	-6.4%	6.35%	18.6%
CC(C)=CC1C(C(=O)Oc2c(Cl)c(Cl)c(Cl)c(Cl)c2Cl)C1(C)C (configuration not stated)	12.5%	6.5%	40.9%	12.2%	-4.15%	31.2%
CC(=O)[OH+]c1c(I)cc(I)cc1C(=O)[O-].CC(=O)[OH+]c1c(I)cc(I)cc1C(=O)[O-].[Cu+2]	-8.15%	2.3%	-5.8%	-5%	11.5%	4.95%
COc1ccc2c(c1)-c1c3c(cc4ccnc(c14)C2=O)OCO3	91.7% (active)	93% (active)	93.4% (active)	91.5% (active)	92% (active)	91.8% (active)
Cc1cc(=O)n(-c2c(C)cccc2Cl)c(/C=C(\O)c2ccncc2)n1	4.25%	-2.65%	3.8%	8.3%	4.15%	2.85%
O=C(O)c1cc(-c2ccccc2O)nc2ccccc12	-19.5%	-7.1%	-5.2%	16.3%	-1.35%	-1.5%
COc1ccc(Cl)cc1NC(=O)c1cccc([N+](=O)[O-])c1	-2.45%	0.7%	12.9%	-13.9%	16.9%	-1.25%
O=C(/C=C/c1ccc(O)c(O)c1)c1ccc(O)cc1O	-26.5%	-27.9%	-24.2%	4.05%	-40.6%	-38.9%
O=C(OC1C#CCSCC#C/C=C\1)c1cnc2ccccc2n1 (configuration not stated)	-34%	-13.4%	-24.3%	-11.2%	-2.55%	-23%
COc1ccc(N=Cc2cc(OC)c(OC)c(OC)c2)cc1	-12.4%	-9.6%	1.5%	-3.55%	-12.9%	0.95%
Cc1ccc(-c2cc(=O)c3cc(C)c(C)c(C(=O)O)c3o2)cc1	3.15%	0.25%	10.8%	19.9%	7.1%	10.8%
CC1(C(=O)O)C(=O)Oc2c1c1ccccc1c1ccccc21 (configuration not stated)	15.3%	10.7%	0.75%	10.8%	16.3%	27.5%
O=C(Nc1ccc2ccccc2c1)C(F)(F)F	-14.7%	-1%	-4.25%	-9.8%	5.4%	-8.95%
CC1(C)CC(=O)C(C(c2ccc3c(c2)CCC3)C2C(=O)CC(C)(C)CC2=O)C(=O)C1	-18.1%	-27.9%	-31.1%	23.9%	-26.3%	-21.4%
C=C1c2nc3ccccc3n2C=C(c2ccc(C)cc2)N1c1ccc(OC)cc1	-10.2%	-6.45%	-7%	15.5%	-19%	-17.9%
Oc1ccc(Cl)cc1/C=N/NC(=S)Nc1cccc2cccnc12	24.1%	12.6%	10.7%	20.6%	20.1%	15.7%
COc1ccc(C(O)c2ccccn2)cc1 (configuration not stated)	-13.1%	-35.9%	-24%	-34.8%	-62.7%	-18.7%
O=C1CCCCCCCC(=O)Nc2ccc3nc4ccccc4c(c3c2)SCCCCCCCCCCCCSc2c3ccccc3nc3ccc(cc23)N1	-9.85%	-6.5%	-20.9%	-9.15%	-3.2%	-10.3%

SMILES	growth inhibition [1]	growth inhibition [2]	growth inhibition [3]	growth inhibition [4]	growth inhibition [5]	growth inhibition [6]
CC1CCC(=O)CN1Cc1ccccc1 (configuration not stated)	5.95%	4.45%	9.45%	-11.6%	22.4%	4.85%
NC(=S)N/N=C/c1ccc(OC(F)(F)F)cn1	27.1%	28.1%	46.5%	10.3%	59.5%	40.6%
O=C(OC1(c2nccc3ccccc23)CCCN(Cc2ccccc2)C1)c1ccccc1 (configuration not stated)	28.9%	11.8%	15.9%	14.2%	-1.4%	24.1%
CCN(CC)CCCNc1cc(OC)c(Cl)c2cccnc12	22.2%	9.1%	38%	35.9%	-19.8%	28.7%
OCc1cc(Cl)cc(Cc2cc(Cl)cc(Cc3cc(Cl)cc(Cc4cc(Cl)cc(Cc5cc(Cl)cc(CO)c5O)c4O)c3O)c2O)c1O	-14.8%	-17.4%	-9.35%	-28.4%	-18.9%	-27.9%
COc1ccc(C2CC(=O)Oc3ccccc3O2)cc1 (configuration not stated)	39%	16.4%	32.2%	27.9%	23.6%	38.1%
CCOC(=O)c1cc(C)[nH]c1C	2.65%	-1.9%	-0.55%	-17.6%	23.2%	3.9%
COc1ccc(C(=N)c2ccccc2C)cc1	8%	-8.65%	6.05%	1.65%	8.5%	-8.4%
Cc1ccccc1/C=N\NC(=O)CCCC(=O)N/N=C/c1ccccc1C	-8.9%	2.5%	-25.5%	8.7%	24.4%	-9.4%
Cc1nc2cccc([N+](=O)[O-])c2c(O)[n+]1C	-13.9%	-10.8%	-12.4%	-17.6%	-9.05%	-17.9%
CC(=O)Oc1ccc(C2(OC(C)=O)c3ccccc3C(=O)c3ccccc32)cc1	11.5%	9.9%	34.4%	34.1%	-8.5%	31.8%
CCc1cccc(C(C)C)c1NC(=O)C(=O)C1C(=O)Nc2ccccc2S1=O (configuration not stated)	-3.95%	-13.6%	-16.9%	-11.2%	2.4%	-29.1%
CN1CCN(CC2C(=O)C3CCC2C3)CC1 (configuration not stated)	4.6%	-20.4%	-18.4%	-7.85%	-22.7%	-10.3%
CC(=O)Oc1ccc(C(C)C)cc1	-9.55%	-30.9%	-25.3%	-13.6%	-11.2%	-1.6%
C/[N+]([O-])=N/COC1OC(COC2OCC(O)C(O)C2O)C(O)C(O)C1O (configuration not stated)	7.5%	-0.4%	25.6%	13.8%	8.85%	3.7%
CCOC(=O)NC(Nc1cc(Cl)ccc1OC)(C(F)(F)F)C(F)(F)F	2.5%	-10.5%	-26.1%	9.65%	6.85%	-5.2%
Nc1ccc2cc3ccccc3cc2c1	12.6%	-20.6%	1.95%	-18%	7.35%	25%
Nc1nc(SSc2nc(N)nc3c2ncn3C2OC(CO)C(O)C2O)c2ncn(C3OC(CO)C(O)C3O)c2n1 (configuration not stated)	1.4%	-5.8%	3.9%	-34%	9.45%	-1.3%
